# Reference: PubChem BioAssay AID2283145 (EPA ToxCast)
# Records with an inconclusive call do not appear. Activity calls are given as the source filed them. The calls were made as follows: active = hit-call score of the fitted dose curve at least 0.9, where 1 is the maximum; inconclusive = response in the unintended direction; inactive = score below 0.9.
# Biological target: human Cyclin-Dependent Kinase 6 (CDK6), CDK6 (gene 1021) (UniProt Q00534)
# Experiment: NVS_ENZ_hCDK6: NovaScreen (NVS) Enzymatic Assay for human Cyclin-Dependent Kinase 6 (CDK6)
# Experimental: NVS_ENZ_hCDK6 is a biochemical, single-readout assay that uses extracted gene-proteins in a cell-free assay. Measurements were taken 1 hour after chemical dosing in a 384-well plate.NVS_ENZ_hCDK6 is one of one assay component(s) measured or calculated from the NVS_ENZ_hCDK6 assay. It is designed to make measurements of enzyme activity, a form of enzyme reporter, as detected with fluorescence intensity signals by Fluorescence and electrophoretic mobility shift technology.Data from the assay component NVS_ENZ_hCDK6 was analyzed into 1 assay endpoint. This assay endpoint, NVS_ENZ_hCDK6, was analyzed in the positive analysis fitting direction relative to DMSO as the negative control and baseline of activity. Using a type of enzyme reporter, loss-of-signal activity can be used to understand changes in the enzymatic activity as they relate to the gene CDK6. Furthermore, this assay endpoint can be referred to as a primary readout, because this assay has produced multiple assay endpoints where this one serves a enzymatic activity function. To generalize the intended target to other relatable targets, this assay endpoint is annotated to the kinase intended target family, where the subfamily is serine/threonine kinase.
# Binding assays used specific radioligands (tritiated, iodinated) with non-radioactive competitive displacement ligands in agonist or antagonist protocols (as indicated) and various reference compounds and inhibitors to titrate specific binding to receptors and transporters. Most enzyme assays (CYPs, kinases, phosphatases, proteases, HDACs) used recombinant protein and specific substrates (fluorescence mostly, some colorimetric and radioactive) and inhibitors, followed by a biochemical separation of substrate and product. All assays for the biochemical HTS were initially run in duplicate at a single concentration (10 uM for CYP450 assays and 25 uM for all others). […] Each assay was run with positive and negative controls, and concurrent controls on every plate. The follow-up (secondary) screen tested active chemical-pairs in concentration series, as well as a few additional assays not tested in the primary screen, some selected negative inactives, and several cases re-run in the concentration series for confirmatory purposes.
# Chain of human Cyclin-Dependent Kinase 6 (CDK6), CDK6 (gene 1021) (Q00534 whole entry, looked up): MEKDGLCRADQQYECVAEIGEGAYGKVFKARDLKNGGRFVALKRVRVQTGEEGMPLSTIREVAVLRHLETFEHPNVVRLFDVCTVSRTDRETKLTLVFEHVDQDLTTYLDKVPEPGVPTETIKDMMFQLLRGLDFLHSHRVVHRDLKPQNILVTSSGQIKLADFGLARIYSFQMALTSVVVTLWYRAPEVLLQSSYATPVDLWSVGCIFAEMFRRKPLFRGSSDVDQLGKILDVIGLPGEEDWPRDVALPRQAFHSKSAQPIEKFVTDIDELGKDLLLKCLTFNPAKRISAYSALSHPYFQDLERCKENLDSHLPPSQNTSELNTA
SMILES,outcome,AC50
Nc1c(Cl)c(Cl)nc(C(=O)O)c1Cl,inactive,
CN(C)[C@@H]1C(=O)C(C(N)=O)=C(O)[C@@]2(O)C(=O)C3=C(O)c4c(O)cccc4[C@@](C)(O)[C@H]3[C@H](O)[C@@H]12,,23.1 µM (active)
S=C([S-])NCCNC(=S)[S-].[Mn+2],,10.5 µM (active)
S=C(S)NCCNC(=S)S.[Mn+2].[S-]C([S-])=NCCN=C([S-])[S-].[Zn+2],,9.65 µM (active)
